According to PubChem BioAssay AID1259421 (Broad Institute, 2018):
Values joined by “and” are separate entries in the source; they are usually repeats but may differ in a detail not shown here. Equal entries are not always repeated. Out of some 6,400 compounds screened, about 610 (9.5%) were called active. Rule as the data show it: active = activity change below about -70%; inconclusive = no clear call, values can overlap the other calls; inactive = above that. For the sample, actives were picked, then their nearest neighbours and some compounds at random. Some compounds were tested as several samples or in several runs, with calls that do not always agree.

test: T. gondii ME49Luc in HeLa cells, luciferase assay, 72 h, no IFN-y (AID 1259421); settings: stronger effect = lower value, concentration not given here

SMILES | activity change, negative = inhibition
COc1cccc(-c2cc(=O)c3cc(OC)ccc3o2)c1 | 316% (inactive)
COc1ccccc1S(=O)(=O)Nc1ccc2c(c1)CN(C)C(=O)N2 | 28.4% (inactive)
CCCCCCCCc1ccc(-c2ccc(C(=O)O)cc2)cc1 | 18% (inactive)
CC1(O)C(O)C(CO)OC1n1cnc2c(NC3CCCC3)nc(Cl)nc21 (configuration not stated) | 13.4% (inactive)
CC(C)[C@H](CO)Nc1nc(Nc2cccc(Cl)c2)c2ncn(C(C)C)c2n1 | -86% (active) and -72.5% (active)
CCCn1c(=O)[nH]c(=O)c2[nH]cnc21 | 6.86% (inactive)
Cc1[nH]cnc1CN1CCc2c(c3ccccc3n2C)C1=O | 17% (inactive)
CC(=O)OCC(=O)[C@@]1(O)CCC2C3CCC4=CC(=O)CC[C@]4(C)C3C(=O)C[C@@]21C (some centres not stated) | -24.8% (inactive)
CCOC(=O)[C@@H](N)CCC(=O)N[C@@H](CSCc1ccccc1)C(=O)N[C@@H](C(=O)OCC)c1ccccc1 | -2.09% (inactive)
C=C1c2c(Cl)ccc(O)c2C(=O)C2C(=O)[C@]3(O)C(=O)C(C(N)=O)C(=O)[C@@H](N(C)C)[C@@H]3[C@@H](O)[C@H]12 (some centres not stated) | -9.94% (inactive) and 7.28% (inactive)
CCCN(CCC)C(=O)C(CCC(=O)O)NC(=O)c1ccccc1 (configuration not stated) | -0.127% (inactive) and 11.8% (inactive)
COc1cc2ncnc(Nc3cccc(O)c3)c2cc1OC | 10.5% (inactive)
COc1ccc(-c2cc(=O)c3c(O)c(OC)c(O[C@H]4O[C@H](CO[C@@H]5O[C@@H](C)[C@H](O)[C@@H](O)[C@H]5O)[C@@H](O)[C@H](O)[C@H]4O)cc3o2)cc1 | 15.1% (inactive)
COC(=O)[C@H](NC(=O)c1cc(-c2ccccc2)nc2ccccc12)c1ccccc1 | 9.5% (inactive) and 19.2% (inactive)
CC1CCCC(C)N1NC(=O)c1ccc(Cl)c(S(N)(=O)=O)c1 (configuration not stated) | 15.9% (inactive)
C[C@@H]1O[C@@H](O[C@@H]2[C@H](Oc3cc(O)c(C(=O)CCc4ccc(O)cc4)c(O)c3)O[C@H](CO)[C@@H](O)[C@@H]2O)[C@H](O)[C@H](O)[C@H]1O | 5.31% (inactive)
O=C(O)CCC1CCC(c2cc(F)ccc2F)(S(=O)(=O)c2ccc(Cl)cc2)CC1 (configuration not stated) | 7.06% (inactive)
Cn1cnc2cc3c(Nc4cccc(Br)c4)ncnc3cc21 | -18.1% (inactive)
CN1CCN(C2CCN(C(=O)Nc3cc(Oc4ccc(NC(=O)C5(C(=O)Nc6ccc(F)cc6)CC5)c(F)c4)ccn3)CC2)CC1 | -66.6% (inactive)
CCN(CC)CCOc1ccc(Cc2ccccc2)cc1 | 5.6% (inactive) and 13.5% (inactive)
C=CC(=O)Nc1ccc2ncnc(Nc3ccc(OCc4cccc(F)c4)c(Cl)c3)c2c1 | -52.5% (inactive)
O=c1c2ccccc2oc2ccccc12 | 16.7% (inactive)
O=C(O)Cc1csc(-c2ccc(Cl)cc2)n1 | 15.8% (inactive)
CC(=O)O[C@@H]1CC2C(C)(C)C(=O)CC[C@]2(C)C2CC[C@@]3(C)[C@H](c4ccoc4)OC(=O)C4OC43[C@@]21C (some centres not stated) | 21.5% (inactive)

SMILES | activity change, negative = inhibition
O=C1c2ccccc2C(Cc2ccnc(F)c2)(Cc2ccnc(F)c2)c2ccccc21 | 21.9% (inactive) and 12.1% (inactive)
Cc1ccc(-c2cc(C(F)(F)F)nn2-c2ccc(S(N)(=O)=O)cc2)cc1 | 17% (inactive) and 0.0196% (inactive)
O=C1C=CC(=O)C2=C1C1c3ccccc3C2c2ccccc21 | -2.66% (inactive)
C=C1CC2C3C=C(C)C4=CC(=O)CC[C@]4(C)C3CC[C@]2(C)[C@@]1(OC(C)=O)C(C)=O (some centres not stated) | 10.5% (inactive) and -22.4% (inactive)
Nc1nccc2c1ncn2[C@@H]1C=C(CO)[C@@H](O)[C@H]1O | -74.6% (active) and -68.5% (inactive)
Cc1ccc(F)c(NC(=O)Nc2ccc(-c3cccc4[nH]nc(N)c34)cc2)c1 | -78.3% (active)
O=C(/C=C/c1ccc2ccccc2n1)c1ccncc1 | 3.25% (inactive)
COC(=O)Nc1nc2ccc(C(=O)c3cccs3)cc2[nH]1 | -78.8% (active) and -71.2% (active)
O=C(C(c1ccccc1)c1ccccc1)N1CCN(CC(O)COc2cccc3ncccc23)CC1 (configuration not stated) | 10.1% (inactive)
Cc1cc(-c2cc(O)ccc2Cl)cc2nnc(Nc3ccc(OCCN4CCCC4)cc3)nc12 | -89.7% (active)
N#C/C(=C\c1ccc(O)c(O)c1)C(=O)NC1CCC(CC2CCC(NC(=O)/C(C#N)=C/c3ccc(O)c(O)c3)CC2)CC1 (configuration not stated) | -83.2% (active)
C[N+]1(C)C2CC[C@H]1CC(OC(=O)C(O)c1ccccc1)C2 (some centres not stated) | 10.1% (inactive)
C=CC1CN2CCC1CC2[C@@H](O)c1ccnc2ccc(OC)cc12 (some centres not stated) | 21.1% (inactive)
Nc1cccc2c(=O)[nH][nH]c(=O)c12 | 7.31% (inactive)
CCCC[C@H](C)C[C@H](O)/C=C/[C@H]1[C@H](O)CC(=O)[C@@H]1CCCC/C=C/C(=O)O | -0.328% (inactive)
CC(C)=CCC[C@](C)(O)[C@H]1CC[C@]2(C)[C@@H]1[C@H](O)C[C@@H]1[C@@]3(C)CC[C@H](O)C(C)(C)[C@@H]3[C@@H](O)C[C@]12C | 8.14% (inactive)
CC1(C)Oc2ccc(C#N)cc2C(N2CCCC2=O)C1O (configuration not stated) | 4.23% (inactive)
CC/C=C\C/C=C\C/C=C\CCCCCCCC(=O)O | 11.4% (inactive)
COC(=O)N1CCN(Cc2cccc(NC(=O)Nc3ccc(C)nc3)c2F)CC1 | 9.25% (inactive)
COc1cc(/C=C/c2ccc(OC)cc2OC)cc(OC)c1 | -58.6% (inactive) and -57.8% (inactive)
C[C@@H](Oc1ccc2[nH]nc(/C=C/c3cnn(CCO)c3)c2c1)c1c(Cl)cncc1Cl | -81.2% (active)
C=C1c2cccc(O)c2C(=O)C2C(=O)[C@]3(O)C(=O)C(C(N)=O)C(=O)[C@@H](N(C)C)[C@@H]3[C@@H](O)[C@H]12 (some centres not stated) | -67.5% (inactive) and 19% (inactive)
COc1ccnc2[nH]cc(C(=O)C(=O)N3CCN(C(=O)c4ccccc4)C[C@H]3C)c12 | 5.24% (inactive)
